This note sets out measurements from PubChem BioAssay (EPA / NIEHS).

Where “and” joins values, the source holds several entries; their conditions need not be identical. Equal entries are not always repeated. Some structures have more than one record in an assay (separate samples or runs), and their calls can disagree. Calls of active or inactive are those of the source. Rule for the calls: active = hit-call score of the fitted dose curve at least 0.9, where 1 is the maximum; inactive = score below 0.9.

This experiment in a line: BSK_SAg_SRB: Viability Assessment in the BioMAP Diversity Plus: SAg Assay (AID 2283096).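 Note: cells read one day after compound addition; hits may be either gain or loss of signal compared with DMSO.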 Conditions: primary human HUVEC with PBMC. The method, then:
BSK_SAg is a cell-based, multiplexed-readout assay that uses umbilical vein endothelium and peripheral blood mononuclear cells, a human vascular primary cell co-culture, with measurements taken at 24 hours after chemical dosing in a 96-well plate.BSK_SAg_SRB is an assay component measured in the BSK_SAg assay. It measures protein content, a form of viability reporter, as detected with absorbance signals by Sulforhodamine staining technology.Data from the assay component BSK_SAg_SRB was analyzed into 1 assay endpoint. This assay endpoint, BSK_SAg_SRB, was analyzed with bidirectional fitting relative to DMSO as the negative control and baseline of activity. Using a type of viability reporter, gain or loss-of-signal activity can be used to understand changes in the signaling. Furthermore, this assay endpoint can be referred to as a primary readout, because this assay has produced multiple assay endpoints where this one serves a signaling function. To generalize the intended target to other relatable targets, this assay endpoint is annotated to the cell morphology intended target family, where the subfamily is cell conformation.
The levels of cell surface (or secreted, indicated by the prefix "s") biomarker endpoints were measured by ELISA. Overt cytotoxicity to cells in confluent adherent cultures (all systems other than the BT system) was assessed by measuring total protein levels using sulforhodamine B (SRB) staining in parallel cultures at the time of biomarker measurements, indicated as SRB endpoints. For proliferation assays for adherent cell types, individual cell types are cultured at sub-confluence and relative cell numbers quantified by SRB staining at time points optimized for each system (48 h: 3C and CASM3C systems; 72 h: BT and HDF3CGF systems; 96 h: SAg system). SRB was performed by staining cells with 0.1% SRB after fixation with 10% TCA and reading wells at 560 nm.Viability and proliferation of PBMC (T cells) was quantified by Alamar Blue reduction for the SAg and BT systems. For PBMC viability (referred to as PBMC Cytotoxicity within the assay endpoint names), cells were plated (75,000/well in a 96-well plate) and then chemical samples added for 1 h before addition of activators, SEB and TSST-1 (20 ng/mL final concentration each). Cells were incubated for 90 h. Then, Alamar Blue (20 uL/well) (Invitrogen, Cat DAL1100) was added for 6 h, and the plates were read with a fluorescence microplate reader at 546/580 nm (excitation/emission). For PBMC proliferation, cells were plated and activated as above but incubated for only 16 h prior to addition of Alamar Blue. Plates were read after 6 h.
With `COc1cnc(OC)n2nc(NS(=O)(=O)c3c(OCC(F)F)cccc3C(F)(F)F)nc12`, the result was inactive.

`COc1nc(C)nc(NC(=O)NS(=O)(=O)c2ccccc2Cl)n1`: the outcome was inactive.

In the case of `CC(Oc1ccc(Cl)cc1Cl)C(=O)O` (stereo not given), the outcome was inactive.

What is called AC50 is the concentration giving half of the maximal activity seen. Take `Cc1ccc(-c2c(Cl)nc(C#N)n2S(=O)(=O)N(C)C)cc1`: the AC50 is 25 µM (active).

Turning to `COc1ccc(C(c2ccc(OC)cc2)C(Cl)(Cl)Cl)cc1`, the AC50 is 14.9 µM (active).

Take `CC(C)Oc1cc(-n2nc(C(C)(C)C)oc2=O)c(Cl)cc1Cl`: the AC50 was 30.5 µM (active).

With `N#Cc1nn(-c2c(Cl)cc(C(F)(F)F)cc2Cl)c(N)c1S(=O)C(F)(F)F` (stereo not given), the AC50 was 34 µM (active).

In the case of `C=CCC1=C(C)[C@@H](OC(=O)[C@@H]2[C@@H](C=C(C)C)C2(C)C)CC1=O`, the half-maximal activity concentration (AC50) is 29.2 µM (active).

Take `N#Cc1cc(Br)c(O)c(Br)c1`: the AC50 was 20 µM (active).

For `CCOc1cc(Oc2ccc(C(F)(F)F)cc2Cl)ccc1[N+](=O)[O-]`, the AC50 was 13.3 µM (active).

For `CNC(=S)S`, the AC50 was 23.3 µM (active).

On to `COC(=O)c1ccccc1C(=O)OC`, for which the outcome was inactive.

Consider `CC(C)C1(C)N=C(c2nc3ccccc3cc2C(=O)O)NC1=O` (stereo not given), for which the outcome was inactive.

With `C=CC1(C)OC(=O)N(c2cc(Cl)cc(Cl)c2)C1=O` (stereo not given), the outcome was inactive.

Consider `CC1=C(C(=O)Nc2ccccc2)SCCO1`, for which the outcome was inactive.

In the case of `COC(=O)N(OC)c1ccccc1COc1ccn(-c2ccc(Cl)cc2)n1`, the AC50 is 8.48 µM (active).

For `CO/C=C(/C(=O)OC)c1ccccc1Oc1cc(Oc2ccccc2C#N)ncn1`, the AC50 is 21.1 µM (active) and 15.4 µM (active); the result was inactive.

In the case of `COc1nc(NC(C)C)nc(NC(C)C)n1`, the result was inactive.

Take `CCOC(=O)C(Cl)Cc1cc(-n2nc(C)n(C(F)F)c2=O)c(F)cc1Cl` (stereo not given): the result was inactive.

As to `Fc1ccc(Oc2ccnc3cc(Cl)cc(Cl)c23)cc1`, the AC50 is 25.5 µM (active).

Turning to `C=CCC1=C(C)C(OC(=O)C2C(C=C(C)C)C2(C)C)CC1=O` (stereo not given), the AC50 is 32.1 µM (active) and 32.7 µM (active) and 36.2 µM (active); the result was inactive.

Turning to `CCCC1COC(Cn2cncn2)(c2ccc(Cl)cc2Cl)O1` (stereo not given), the result was inactive.

In the case of `C#CCOS(=O)OC1CCCCC1Oc1ccc(C(C)(C)C)cc1` (stereo not given), the AC50 was 10.8 µM (active).

`COc1nc(C)nc(NC(=O)NS(=O)(=O)c2ccccc2CCC(F)(F)F)n1`: the outcome was inactive.

In the case of `CCON=C(CC)C1=C(O)CC(c2c(C)cc(C)cc2C)CC1=O` (stereo not given), the result was inactive.

For the molecule `O=C(Nc1ccccc1)Nc1ccnc(Cl)c1`, the outcome was inactive.

On to `COC(=O)C=C(C)OP(=O)(OC)OC`, for which the result was inactive.

As for `O=C(O)COc1nc(Cl)c(Cl)cc1Cl`, the outcome was inactive.

Turning to `CN(C)C(=S)SSC(=S)N(C)C`, the AC50 was 35.3 µM (active).

With `COC(=O)C(C)Oc1ccc(Oc2ccc(Cl)cc2Cl)cc1` (stereo not given), the result was inactive.

Consider `CCc1nn(C)c(C(=O)NCc2ccc(C(C)(C)C)cc2)c1Cl`, for which the AC50 was 29.4 µM (active).

As for `N#CC(CCc1ccc(Cl)cc1)(Cn1cncn1)c1ccccc1` (stereo not given), the outcome was inactive.

With `Cc1c(F)c(F)c(COC(=O)C2C(/C=C(\Cl)C(F)(F)F)C2(C)C)c(F)c1F` (stereo not given), the AC50 is 25.9 µM (active).

Turning to `Cc1cc(Cl)ccc1OCC(=O)O`, the result was inactive.

Turning to `CCNc1nc(Cl)nc(NC(C)C)n1`, the result was inactive.

`OC(c1ccc(Cl)cc1)(c1cncnc1)c1ccccc1Cl` (stereo not given): the AC50 was 29.3 µM (active).

As to `CCNc1nc(Cl)nc(NCC)n1`, the outcome was inactive.

`CC(C)(C)c1ccc(CSc2cnn(C(C)(C)C)c(=O)c2Cl)cc1`: the AC50 is 13.6 µM (active).
